The results in this text go back to PubChem BioAssay AID1259416 (Broad Institute, 2018).

“And” between values parts separate entries of the source, which are not always exact repeats. Identical values can stand only once. About 2,600 (3.8%) of roughly 69,000 compounds were called active. Cut-off read from the data, not from the text of the source: active = activity change below about -70% (passing the limit was not always enough); inconclusive = no clear call, values can overlap the other calls. The full list was thinned out, with actives kept by preference. The source holds several records for some structures; these can differ, active in one and inactive in another.

This assay is described as follows: inhibitors of Toxoplasma growth in IFN-γ-primed hosts – cell-based, primary screen (AID 1259416).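 Note: host cells are HeLa cells infected with Toxoplasma gondii.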 The following applies: Toxoplasma gondii growth in IFN-gamma-treated host cells; stronger effect = lower value; concentration not given here.
For `CC[N+]1(C)CCCC(OC(=O)C(O)(c2ccccc2)c2ccccc2)C1` (stereo not drawn), the activity change, negative = inhibition is -81.7% (active) and 11.1% (inactive) and 46.8% (inactive).

For `CNC(=O)[C@H]1CC2CN(C(=O)Cc3cccs3)CC2N1C` (stereo partly drawn), the activity change, negative = inhibition was -9.27% (inactive).

`CCCCCCCCCCCCCC(=O)O[C@@H]1[C@@H](C)[C@@]2(O)[C@@H](C=C(CO)C[C@]3(O)C(=O)C(C)=C[C@@H]23)[C@@H]2C(C)(C)[C@]12OC(C)=O`: the activity change, negative = inhibition is -78.2% (active) and -67.3% (inactive).

As to `CN(Cc1ncc[nH]1)C1CCC2(CCNCC2)CC1`, the activity change, negative = inhibition was -23.6% (inactive).

Take `Cc1cc(C)cc(NC(=O)c2c(O)c3cccnc3n(Cc3ccccc3)c2=O)c1`: the activity change, negative = inhibition is 135% (inactive).

`COc1ccc(NC(=O)c2cc3cccnc3n(Cc3ccc(Cl)cc3)c2=O)c(OC)c1`: the activity change, negative = inhibition was 113% (inactive).

Regarding `COc1cc([C@@H]2c3cc4c(cc3[C@H](OC(C)=O)[C@H]3COC(=O)[C@H]23)OCO4)cc(OC)c1OC`, the activity change, negative = inhibition is -81.8% (active).

On to `CC(Cc1ccccn1)N(C)Cc1ncc[nH]1` (stereo not drawn), for which the activity change, negative = inhibition is 15.6% (inactive).

Turning to `CCc1ccc(NC(=O)c2cc3cccnc3n(Cc3ccccc3F)c2=O)cc1`, the activity change, negative = inhibition was 49.4% (inactive).

As for `CC(=O)O[C@H]1CC[C@@]2(C)C(=CCC3C2CC[C@]2(C)C(=O)CCC32)C1` (stereo partly drawn), the activity change, negative = inhibition was -55.1% (inactive).

For `O=C(Nc1ccccc1)c1c(O)c2cccnc2n(Cc2ccccc2)c1=O`, the activity change, negative = inhibition is -29% (inactive).

`CC(NC(=O)c1c(O)c2cccnc2n(Cc2ccccc2)c1=O)c1ccccc1` (stereo not drawn): the activity change, negative = inhibition was -120% (active).

As for `CCN1CCO[C@@H]2CN(Cc3ccc4ccccc4n3)C[C@H]2C1`, the activity change, negative = inhibition was -44.8% (inactive).

For the molecule `CC(C)N1C[C@H]2CN(C(=O)c3cccs3)C[C@@H]2C1`, the activity change, negative = inhibition was 13.5% (inactive).

As for `Cc1nc(N2CCCN3CCC[C@H]3C2)c2cnn(C)c2n1`, the activity change, negative = inhibition was 2.34% (inactive).

Turning to `CC(C)(Cc1c[nH]c2ccc(Cl)cc12)NCCOc1ccccc1OCC1CC1`, the activity change, negative = inhibition is -75.1% (active) and -81.3% (active).

As for `CCc1cnc(C)nc1N1CCC2(CC1)CN(C)CCN2C`, the activity change, negative = inhibition was -5.22% (inactive).

In the case of `O=C(Nc1cccc(F)c1)N1CC2CNC(C2)C1` (stereo not drawn), the activity change, negative = inhibition is -49% (inactive).

As to `CO[C@@H]1CCN(C(=O)c2ccc(C)cn2)[C@H]2CN(CC3CC3)C[C@@H]12`, the activity change, negative = inhibition was 294% (inactive).

`CN1CCC2(COCc3cnc(NCc4ccco4)nc32)C1` (stereo not drawn): the activity change, negative = inhibition was -59.4% (inactive).

On to `c1ccc2c(c1)[I+]c1ccccc1-2`, for which the activity change, negative = inhibition was -75.9% (active) and -69.4% (inactive).

Regarding `CC(C)c1ccc(NC(=O)c2cc3cccnc3n(Cc3ccc(Cl)cc3)c2=O)cc1`, the activity change, negative = inhibition was 70.6% (inactive).

Take `c1cc(-c2cccc3c2CCNC3)cc(-n2cnnc2)c1`: the activity change, negative = inhibition was -1.55% (inactive).

Regarding `COc1ccc(OC)c(NC(=O)c2cc3cccnc3n(Cc3ccccc3F)c2=O)c1`, the activity change, negative = inhibition is 10.9% (inactive).

For the molecule `C=CCNC(=O)c1cn(Cc2ccc(C)o2)cc(C(=O)N2CCCCCCC2)c1=O`, the activity change, negative = inhibition is -1.9% (inactive).

Consider `COc1ccc(CN2CCCC23CCCN(C(=O)Cc2ccc(Cl)cc2)C3)cc1F` (stereo not drawn), for which the activity change, negative = inhibition was 84.8% (inactive).

Consider `COc1ccc2c(c1)C1(CCN(C(=O)C(C)(C)NC(=O)OCc3ccccc3)CC1)CC2CC(=O)O` (stereo not drawn), for which the activity change, negative = inhibition is 0.749% (inactive).

For the molecule `C/C=C/c1ccc(C2[C@@H]3CN(S(C)(=O)=O)C[C@H]2N3)cc1` (stereo partly drawn), the activity change, negative = inhibition was 4.19% (inactive).
